Assay outcomes: PubChem, several laboratories
rCAG binder – binds r(CAG) RNA repeats. AID 651821. 1.3% of 370,000 active. inhibition, % at 3 µM. r(CAG) RNA repeat, TO-PRO-1 dye displacement fluorescence;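 active = inhibition above the plate cutoff, the mean of all test compounds on that plate plus 3 SD, cut at about 35% in these data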;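 also: 0% = DMSO alone and 100% = 100 µM mitoxantrone as full dye displacement; higher means more dye released from RNA so lower well fluorescence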
ADAM17 inh – inhibits human ADAM17; inhibition, % at 6.95 µM; P78536; 0.83% of 370,000 active; recombinant ADAM17, EDANS/DABCYL FRET peptide cleavage;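 active = inhibition above the mean of compounds lying between control limits plus 3 SD, set per campaign, cut at about 8.5% in these data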;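 also: 0% = DMSO-only wells as the low control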
GRIN3A LBD mod – modulators (binders) of human NR3A ligand-binding domain | Tm shift relative to glycine control, % at 25 µM | 2.5% of 340,000 active | NR3A LBD differential scanning fluorimetry, Tm shift; 0% = protein alone, 100% = glycine-bound protein;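 active = melting temperature shift of at least 10% of the positive control shift, at one fixed dose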
proKLK7 act – activates the human kallikrein-7 zymogen; purified proKLK7, EDANS-DABCYL substrate fluorescence; 100% is mature enzyme control, 0% vehicle; activation, % at 7 µM; 0.9% of 370,000 active; AID 652039;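 active = activation above the mean of all tested compounds plus 3 SD, computed per campaign excluding outliers beyond control limits, cut at about 13% in these data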
ADAM10 inh – inhibitors of human ADAM10 | O14672 | recombinant ADAM10, EDANS/DABCYL FRET peptide cleavage, 3 h | inhibition, % at 7 µM | 0.62% of 370,000 active | AID 720582;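 active = inhibition above a per-campaign cutoff equal to the mean of compounds falling between control-based bounds plus 3 SD, cut at about 20% in these data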;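 also: 0% = DMSO wells while the 100% control is not disclosed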
Target sequence (O14672 214-748 limits assumed): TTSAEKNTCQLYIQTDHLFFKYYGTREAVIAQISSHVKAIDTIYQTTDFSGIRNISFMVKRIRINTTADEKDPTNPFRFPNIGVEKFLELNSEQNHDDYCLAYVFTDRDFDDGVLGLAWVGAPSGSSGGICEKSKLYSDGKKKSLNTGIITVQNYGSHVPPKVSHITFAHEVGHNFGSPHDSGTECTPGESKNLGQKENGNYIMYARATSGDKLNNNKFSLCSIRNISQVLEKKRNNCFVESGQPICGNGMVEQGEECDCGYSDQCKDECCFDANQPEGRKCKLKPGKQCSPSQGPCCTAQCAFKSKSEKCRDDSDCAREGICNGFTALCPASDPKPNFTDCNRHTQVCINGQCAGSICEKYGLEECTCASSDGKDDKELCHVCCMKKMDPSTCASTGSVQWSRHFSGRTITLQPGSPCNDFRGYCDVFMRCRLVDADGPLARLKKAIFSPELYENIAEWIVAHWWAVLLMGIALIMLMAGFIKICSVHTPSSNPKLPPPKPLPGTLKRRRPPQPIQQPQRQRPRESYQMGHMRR
AHR activator – activates the human aryl hydrocarbon receptor | P35869 | AHR-responsive luciferase reporter cells, luminescence | activation, % at 5 µM | 2.5% of 320,000 active | AID 2796; in the data active = activation above about 47%;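 also: 0% = vehicle wells and 100% = reference agonist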
Active calls of the source: *; i = inactive; · = not tested or not shown. A selection: hits, their analogues and other compounds. The true share with any hit is near 7%.

SMILES	rCAG binder	ADAM17 inh	GRIN3A LBD mod	proKLK7 act	ADAM10 inh	AHR activator
S=c1[nH]nc(-c2cc(-c3ccccc3)n[nH]2)n1/N=C/c1ccccc1	28	-1	-9	0	5	11
O=[N+]([O-])c1ccc(O)c(C=Nc2cccc3ccccc23)c1	18	-26	-3	-9	-63	52*
OCCCNc1ncnc2scc(-c3ccc(Cl)cc3)c12	-8	-5	-1	-1	3	·
COc1ccc(C)cc1NC(=O)c1nn(C)cc1Br	-1	-4	1	0	-4	60*
CC1CCN(CC(=O)Nc2ccc(N3CCCCCC3)cc2)CC1	-9	-3	-2	1	-2	2
COc1ccc(-c2[nH]ncc2CN2CCCC(C(=O)c3cccc(OC)c3)C2)cc1 (configuration not stated)	-4	-3	0	0	4	73*
CC(=O)c1cccc(NC(=O)c2cccc(NC(=O)c3ccco3)c2)c1	-3	-6	-7	0	-5	6
COC(=O)[C@H]1Cc2c([nH]c3ccccc23)[C@H](c2ccccc2)N1	-4	-2	10*	0	-8	19
CC1(c2ccc(OC(F)F)cc2)NC(=O)N(/N=C/c2c(O)ccc3ccccc23)C1=O (configuration not stated)	4	-6	12*	-1	-24	35
c1cncc(Nc2nc(-c3cccnc3)cs2)c1	0	-1	0	0	2	50*
COc1ccc(CN(CCN2CCOCC2)C(=O)c2ccc(F)cc2Cl)cc1OC	5	-6	·	0	-5	·
CCOc1ccc(NS(=O)(=O)c2ccc(NC(=O)C3CC3)cc2)cc1	2	2	4	0	-1	0
Cc1ccc(Nc2nc(Cl)nc(N(C)C#N)n2)cc1	13	3	-3	0	0	55*
CC(=O)Nc1ccc2c(c1Br)Cc1ccccc1-2	4	0	6	0	5	·
CCC1(C)Cc2ccccc2-c2nc(NN)[nH]c(=O)c21 (configuration not stated)	3	-104	0	3	-277	6
COc1cccc(-c2cc(C(=O)Nc3ccc4c(c3)OCO4)no2)c1	-1	-2	15*	0	-8	-5
COc1cc(OC)cc(OCC(O)Cn2ccnc2)c1 (configuration not stated)	0	-4	0	0	-4	53*
CC(C)(C)CCN1CCC[C@H](NC(=O)COc2ccc(F)c(Cl)c2)C1	·	-5	·	·	-7	·
CCOc1ccc(N(C)S(=O)(=O)c2ccc3[nH]cc(C(=O)NCC4CCCO4)c(=O)c3c2)cc1 (configuration not stated)	11	-3	-3	-1	3	56*
COc1ccc(-c2c(C)oc3ccc(C)cc23)cc1	2	-3	5	0	-4	35
Cc1ccc(-n2[nH]c(C)c(/C=N/NC(=O)c3ccc(O)cc3O)c2=O)cc1	·	·	13*	·	·	18
COc1ccc(/C=N/Nc2cc(C)nc3ccc(Br)cc23)cc1	21	-8	-5	-2	-14	71*
NNC(=O)c1cc2cc(OC(F)(F)F)ccc2[nH]1	9	2	-1	0	-19	21
Nc1nnnn1/N=C/c1ccccc1OCc1ccc(Cl)cc1Cl	8	0	7	0	7	73*
O=S1(=O)c2c(NCc3ccco3)cccc2Oc2ccccc2CN1Cc1cn(Cc2ccccc2C(F)(F)F)nn1	14	-2	·	-2	-10	·
SMILES	rCAG binder	ADAM17 inh	GRIN3A LBD mod	proKLK7 act	ADAM10 inh	AHR activator
O=C(C(=O)N1CCCc2ccccc21)c1c[nH]c2ccccc12	-2	0	0	0	-2	50*
Cc1ccc(NC(=O)c2cc(C(=O)c3cc(Cl)ccc3O)cn(-c3ccc(C)cc3)c2=O)cc1	6	0	12*	0	4	19
Cn1c(COc2ccccc2)nnc1SCC(=O)Nc1ccccc1-c1ccccc1	4	5	·	1	-3	·
Cn1c(C(=O)NC2CCCCCC2)cc2c(=O)n(C)c3ccccc3c21	2	-1	1	0	-11	51*
c1cnc2c(OCc3cn4cccnc4n3)cccc2c1	3	-10	1	0	-27	71*
C=CCn1c(N)c(C(=O)Nc2ccccc2)c2nc3ccccc3nc21	17	-21	13*	-5	-73	-5
COc1ccccc1[C@H]1C(c2cccc(C)c2)=NN(c2ccccc2)[C@@H]1CO	12	-381	-6	-29	i	·
Cc1ccc(Oc2c(F)c(F)nc(N3CCCC3)c2F)cc1	1	-1	13*	1	0	5
COC(=O)C1=C(C)OC(N)=C(C#N)C1c1ccc(OC)c(OC)c1OC (configuration not stated)	-3	-2	4	0	-9	3
CCOc1ccc(/C=N/n2c(-c3n[nH]c4c3CCC4)n[nH]c2=S)cc1	8	-3	·	1	0	·
CC1(C(=O)NCc2ccccc2)CN(S(C)(=O)=O)CC(=O)N1C1CC1 (configuration not stated)	0	-7	·	0	-10	·
COc1ccc(NC(=O)N(CCc2c(C)[nH]c3ccccc23)Cc2cccs2)cc1OC	4	3	·	1	1	·
NC(=O)c1c(/N=C/c2cccs2)sc2c1CCCC2	4	-9	3	1	-20	70*
O=C(N[C@@H](Cc1cccnc1)C(=O)N1CCC[C@H]1C(=O)NC1CCCC1)C1CC1	0	-7	·	0	-12	·
CCOc1ccc(N2C(=O)/C(=C\c3ccc(O)c(OC)c3)S(=O)(=O)C2c2cccc([N+](=O)[O-])c2)cc1 (configuration not stated)	14	5	10*	0	7	1
CC(=O)Nc1ccc(C(=O)c2ccccc2)cc1	-1	1	13*	0	11	2
CCOc1ccc(C2C(C(=O)c3ccc(C)o3)=C(O)C(=O)N2c2nc(C)c(C(=O)OC)s2)cc1 (configuration not stated)	24	-6	-7	1	-10	9
N/C(=N\OC(=O)c1ccc(Cl)cc1Cl)c1ccccc1	2	-2	-24	1	-4	82*
O=S1(=O)CC(N2CCCC2)CN1 (configuration not stated)	2	-4	·	0	-4	·
Cn1c(=O)cc(OCC(=O)N2CCCc3ccccc32)c2ccccc21	-7	0	-3	-1	-9	50*
N#CCC[C@H]1CC[C@]2(CCCN(C(=O)c3ccccc3)C2)O1	2	-2	·	1	-12	·
O/N=C/c1ccc2cccc(OCc3ccccc3)c2n1	0	-108	1	7	-238	47
Cc1ccc(/C=N/N2C(=S)SC(C)(C)C2N(O)C(=O)Nc2ccc([N+](=O)[O-])cc2)cc1 (configuration not stated)	7	-3	12*	-1	-3	0
